Where “and” joins values, the source holds several entries; their conditions need not be identical. Identical values can stand only once. The panel holds about 79,000 compounds, 15% with a hit somewhere; the sample as a whole holds those more often. A structure can be active in one record and inactive in another. Calls of active or inactive are those of the source. No stated cut-off is given here; in the data, active means growth inhibition above about 70%; inactive means the rest. Where a SMILES comes first, the peptide text is derived from it.
Assay: NCI Yeast Anticancer Drug Screen. Data for the bub3 strain (AID 167)
Settings: S. cerevisiae bub3 mutant strain, at 50.0 µM, stronger effect = higher value
Outline: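 Compounds were applied to a genetically altered yeast strain carrying a cell-cycle control defect. Growth inhibition was scored against vehicle-treated controls.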

| Compound | growth inhibition |
| --- | --- |
| Cc1cccc(Cc2ccccc2Cl)c1O | 89.8% (active) |
| OC1CN(Cc2ccccc2)C[C@@H]1O (stereo partly specified) | -0.5% (inactive) |
| BrC(c1cccc2ccccc12)c1cccc2ccccc12 | 94.2% (active) |
| COc1nc(NC2OC(CO)C(O)C(O)C2O)c(Cl)c(=O)n1C (stereo unspecified) | 71.2% (active) |
| O=S(=O)(CC(Cl)c1ccccc1)c1nc2ccccc2s1 (stereo unspecified) | 71.4% (active) |
| CCCCCCCCCCCCOS(=O)(=O)O | -29.6% (inactive) and 97% (active) and 23.4% (inactive) |
| O=C(NNc1ccnc2cc(Cl)ccc12)/C(=C/c1ccc2c(c1)OCO2)NC(=O)c1ccccc1 | 58.9% (inactive) |
| O=C(CCN1CCN2c3ccccc3CCC2C1)c1ccc(F)cc1 (stereo unspecified) | 97.8% (active) and 95.2% (active) |
| CC1C[C@]2(C)C(=O)Nc3ccccc3[C@@H]2Nc2ccccc21 (stereo partly specified) | 91.5% (active) |
| Nc1nc(=S)c2ncn(C3OC(CO)C(O)C3O)c2[nH]1 (stereo unspecified) | -4.2% (inactive) and 98% (active) |
| O=C(O)c1c2ccccc2nc2[nH]c(=O)[nH]c(=O)c12 | 7.1% (inactive) and 34% (inactive) |
| N#Cc1c(/N=C/c2ccccc2Cl)sc2c1CCC2 | 23.9% (inactive) |
| CCC1=C(C)/C(=C/c2[nH]c(C)c(CC)c2C)N=C1C | 31.2% (inactive) and 22.6% (inactive) |
| O=C(O)c1ccccc1C(=O)O | -7.45% (inactive) and -11.4% (inactive) |
| Cc1cc(C)nc(NS(=O)(=O)c2ccc(Nc3c4ccccc4nc4c(C(=O)NCCCN(CCO)CCO)cccc34)cc2)n1 | 78.2% (active) |
| CCCCCCCCCCCCCCCCCCOCC(COP(=O)([O-])OCC[N+](C)(C)C)OC (stereo unspecified) | 90.5% (active) and -7.55% (inactive) |
| S=c1nc[nH]c2[nH]ccc12 | -5.4% (inactive) |
| C=C[C@]1(C)C=C2C(O)CC3C(C)(C)CCC[C@]3(CO)C2CC1 (stereo partly specified) | 99.5% (active) |
| c1ccc(-c2cnc(-c3ccc(-c4ncc(-c5ccccc5)o4)cc3)o2)cc1 | -32.6% (inactive) |

| Compound | growth inhibition |
| --- | --- |
| Nc1ccc2c(ccc3ccc4ccccc4c32)c1 | 96.7% (active) |
| O/N=C(\CC(O)(C(F)(F)F)C(F)(F)F)c1cccc(Cl)c1 | 90.5% (active) |
| CC(=O)OC1CCC2(C)C(CCC3C4CCC(OC(C)=O)C4(C)CCC32)O1 (stereo unspecified) | 11.3% (inactive) |
| Cc1[nH]c2ccccc2c1C1Cc2ccccc2N1 (stereo unspecified) | 30.6% (inactive) and 94.2% (active) |
| COc1ccc(C2c3cc4c(cc3OC(NNC(N)=O)C2C)OCO4)cc1 (stereo unspecified) | 85.8% (active) |
| Oc1ccc(C(O)(c2ccccc2)c2ccccc2)cc1 | 90.2% (active) and 59.2% (inactive) |
| COc1ccc(CC(=O)c2ccc(O)cc2O)cc1 | 77.1% (active) |
| COC(=O)C#CC(=O)OC | 0.8% (inactive) and 74% (active) |
| O=C1OC2=C(c3ccccc3)CCCC2C1=O (stereo unspecified) | 85.4% (active) and -6.2% (inactive) |
| CC(C)C(NC(=O)C(N)CCC(=O)O)C(=O)O (stereo not drawn) (H-Glu-Val-OH; configuration not given here) | -8.25% (inactive) |
| CC1(C)CC(=O)C2=C(C1)OC1=C(CC(C)(C)CC1=O)C2c1ccccc1Cl (stereo unspecified) | 13.2% (inactive) |
| O=C(CC(=O)CC(O)(c1ccccc1)c1ccccc1)CC(=O)c1ccccc1 | 97.2% (active) |
| O=Nc1ccc(C=C2C(=O)C=CC2=O)cc1 | 99.4% (active) |
| C[N+]1(Cc2ccc(Cl)c(Cl)c2)CCCC1C1CCCN(Cc2ccc(Cl)c(Cl)c2)C1 (stereo unspecified) | 22.2% (inactive) and 15.3% (inactive) |
| C[C@H]1CC[C@H]([C@@H](C)[C@H]2[C@@H](O)C[C@H]3[C@@H]4CC[C@H]5C[C@@H](O)CC[C@]5(C)[C@H]4CC[C@]23C)NC1 | 92.1% (active) and 89.3% (active) |
| CCOP(=O)(OCC)C(C)(CC)NC(=O)C(C(F)(F)F)C(F)(F)F (stereo unspecified) | -4.95% (inactive) and -8.05% (inactive) |
| [N-]=[N+]=NC(=O)Nc1cccc(C(F)(F)F)c1 | 98.5% (active) |
| NC(C/[N+]([O-])=N/O)C(=O)O (stereo unspecified) | -0.3% (inactive) and 17.1% (inactive) and 21.9% (inactive) |
| NC(=O)N/N=C/c1ccc([N+](=O)[O-])o1 | 10.6% (inactive) and 51.8% (inactive) |

Assay: NCI Yeast Anticancer Drug Screen. Data for the mlh1 rad18 strain (AID 175)
Settings: S. cerevisiae mlh1 rad18 strain growth inhibition; at 5.0 µM (retest, dose inferred, filed as 0.5); stronger effect = higher value
Outline: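 Test agents were incubated with a yeast strain of defined genotype (DNA damage repair defect). Inhibition of growth was derived by comparison with vehicle-exposed cultures.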

| Compound | growth inhibition |
| --- | --- |
| Cc1cccc(Cc2ccccc2Cl)c1O | -2% (inactive) |
| OC1CN(Cc2ccccc2)C[C@@H]1O (stereo partly specified) | 25% (inactive) |
| BrC(c1cccc2ccccc12)c1cccc2ccccc12 | 18% (inactive) |
| COc1nc(NC2OC(CO)C(O)C(O)C2O)c(Cl)c(=O)n1C (stereo unspecified) | -1% (inactive) |
| O=S(=O)(CC(Cl)c1ccccc1)c1nc2ccccc2s1 (stereo unspecified) | -13% (inactive) |
| CCCCCCCCCCCCOS(=O)(=O)O | -17% (inactive) |
| O=C(NNc1ccnc2cc(Cl)ccc12)/C(=C/c1ccc2c(c1)OCO2)NC(=O)c1ccccc1 | -2% (inactive) |
| O=C(CCN1CCN2c3ccccc3CCC2C1)c1ccc(F)cc1 (stereo unspecified) | 82% (active) and 40% (inactive) |
| CC1C[C@]2(C)C(=O)Nc3ccccc3[C@@H]2Nc2ccccc21 (stereo partly specified) | 16% (inactive) |
| Nc1nc(=S)c2ncn(C3OC(CO)C(O)C3O)c2[nH]1 (stereo unspecified) | 94% (active) |
| O=C(O)c1c2ccccc2nc2[nH]c(=O)[nH]c(=O)c12 | 0% (inactive) |
| N#Cc1c(/N=C/c2ccccc2Cl)sc2c1CCC2 | -1% (inactive) |
| CCC1=C(C)/C(=C/c2[nH]c(C)c(CC)c2C)N=C1C | -7% (inactive) and 4% (inactive) |
| O=C(O)c1ccccc1C(=O)O | -2% (inactive) |
| Cc1cc(C)nc(NS(=O)(=O)c2ccc(Nc3c4ccccc4nc4c(C(=O)NCCCN(CCO)CCO)cccc34)cc2)n1 | -7% (inactive) |
| CCCCCCCCCCCCCCCCCCOCC(COP(=O)([O-])OCC[N+](C)(C)C)OC (stereo unspecified) | -59% (inactive) |
| S=c1nc[nH]c2[nH]ccc12 | -1% (inactive) |
| C=C[C@]1(C)C=C2C(O)CC3C(C)(C)CCC[C@]3(CO)C2CC1 (stereo partly specified) | 26% (inactive) |
| c1ccc(-c2cnc(-c3ccc(-c4ncc(-c5ccccc5)o4)cc3)o2)cc1 | 5% (inactive) |

| Compound | growth inhibition |
| --- | --- |
| Nc1ccc2c(ccc3ccc4ccccc4c32)c1 | 17% (inactive) |
| O/N=C(\CC(O)(C(F)(F)F)C(F)(F)F)c1cccc(Cl)c1 | 26% (inactive) |
| CC(=O)OC1CCC2(C)C(CCC3C4CCC(OC(C)=O)C4(C)CCC32)O1 (stereo unspecified) | 6% (inactive) |
| Cc1[nH]c2ccccc2c1C1Cc2ccccc2N1 (stereo unspecified) | 15% (inactive) and 20% (inactive) |
| COc1ccc(C2c3cc4c(cc3OC(NNC(N)=O)C2C)OCO4)cc1 (stereo unspecified) | 6% (inactive) |
| Oc1ccc(C(O)(c2ccccc2)c2ccccc2)cc1 | 40% (inactive) and 45% (inactive) |
| COc1ccc(CC(=O)c2ccc(O)cc2O)cc1 | 19% (inactive) |
| COC(=O)C#CC(=O)OC | -2% (inactive) |
| O=C1OC2=C(c3ccccc3)CCCC2C1=O (stereo unspecified) | 0% (inactive) |
| CC(C)C(NC(=O)C(N)CCC(=O)O)C(=O)O (stereo not drawn) (H-Glu-Val-OH; configuration not given here) | -3% (inactive) |
| CC1(C)CC(=O)C2=C(C1)OC1=C(CC(C)(C)CC1=O)C2c1ccccc1Cl (stereo unspecified) | 17% (inactive) |
| O=C(CC(=O)CC(O)(c1ccccc1)c1ccccc1)CC(=O)c1ccccc1 | 30% (inactive) |
| O=Nc1ccc(C=C2C(=O)C=CC2=O)cc1 | 97% (active) |
| C[N+]1(Cc2ccc(Cl)c(Cl)c2)CCCC1C1CCCN(Cc2ccc(Cl)c(Cl)c2)C1 (stereo unspecified) | -2% (inactive) |
| C[C@H]1CC[C@H]([C@@H](C)[C@H]2[C@@H](O)C[C@H]3[C@@H]4CC[C@H]5C[C@@H](O)CC[C@]5(C)[C@H]4CC[C@]23C)NC1 | 28% (inactive) and -4% (inactive) |
| CCOP(=O)(OCC)C(C)(CC)NC(=O)C(C(F)(F)F)C(F)(F)F (stereo unspecified) | 23% (inactive) |
| [N-]=[N+]=NC(=O)Nc1cccc(C(F)(F)F)c1 | 8% (inactive) |
| NC(C/[N+]([O-])=N/O)C(=O)O (stereo unspecified) | 25% (inactive) |
| NC(=O)N/N=C/c1ccc([N+](=O)[O-])o1 | 5% (inactive) |
